# Reference: publication PMC7862700, “An all-to-all approach to the identification of sequence-specific readers for epigenetic DNA modifications on cytosine”
# Experiments:
# Test in all cases: DAPPL (digital affinity profiling via proximity ligation, sequencing); 10 mM Tris-HCl pH 7.5, 50 mM NaCl, 1 mM DTT, 4% glycerol, room temperature, 30 min; GST-TFs on glutathione beads, 16-mer random dsDNA library, 0.1% formaldehyde crosslink after washing; high values mean tight binding
# Details in all cases: protein: recombinant; tags: N-terminal GST; dsDNA, one strand shown
# FEV = biological target: T1, FEV (Homo sapiens, UniProt Q99581 1-238)
# T1 sequence: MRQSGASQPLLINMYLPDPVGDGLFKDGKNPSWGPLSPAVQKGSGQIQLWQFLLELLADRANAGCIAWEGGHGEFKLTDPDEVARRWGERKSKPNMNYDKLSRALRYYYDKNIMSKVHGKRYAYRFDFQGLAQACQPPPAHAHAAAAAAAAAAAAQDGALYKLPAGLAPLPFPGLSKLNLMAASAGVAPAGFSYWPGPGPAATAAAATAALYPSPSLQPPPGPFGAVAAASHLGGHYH
# Method in brief: (§1)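 After expression in yeast as GST fusions, human transcription factors were bound to glutathione beads, DNA-barcoded and mixed with a tag-only sample. The pools were incubated with 200 nmole of a 16-mer random double-stranded DNA library in Tris/NaCl/DTT/glycerol buffer (30 min, room temperature), washed and crosslinked with 0.1% formaldehyde. Proximity ligation with BsaI/T4 ligase ran for 1 h at 37 °C, before PCR amplification and sequencing on an Illumina NextSeq500. Binding signal is a hexamer's read frequency for a factor divided by its frequency for the tag-only sample.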
# ETV5 = ETV5 (Homo sapiens, UniProt P41161 1-510)
# Method in brief: as §1
# SPIC = biological target: T2, SPIC (Homo sapiens, UniProt Q8N5J4 1-248)
# T2 sequence: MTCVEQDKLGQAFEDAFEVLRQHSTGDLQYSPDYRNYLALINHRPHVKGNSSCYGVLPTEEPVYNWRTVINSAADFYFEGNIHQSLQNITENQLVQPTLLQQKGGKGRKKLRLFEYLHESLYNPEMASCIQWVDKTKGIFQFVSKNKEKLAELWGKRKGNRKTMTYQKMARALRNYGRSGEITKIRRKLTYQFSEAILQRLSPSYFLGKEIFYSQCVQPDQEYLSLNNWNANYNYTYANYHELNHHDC
# Method in brief: as §1
# ELF4 = ELF4 (Homo sapiens, UniProt Q99607 1-663)
# Method in brief: as §1
# ELK4 = biological target: T3, ELK4 (Homo sapiens, UniProt P28324-2 1-405)
# T3 sequence: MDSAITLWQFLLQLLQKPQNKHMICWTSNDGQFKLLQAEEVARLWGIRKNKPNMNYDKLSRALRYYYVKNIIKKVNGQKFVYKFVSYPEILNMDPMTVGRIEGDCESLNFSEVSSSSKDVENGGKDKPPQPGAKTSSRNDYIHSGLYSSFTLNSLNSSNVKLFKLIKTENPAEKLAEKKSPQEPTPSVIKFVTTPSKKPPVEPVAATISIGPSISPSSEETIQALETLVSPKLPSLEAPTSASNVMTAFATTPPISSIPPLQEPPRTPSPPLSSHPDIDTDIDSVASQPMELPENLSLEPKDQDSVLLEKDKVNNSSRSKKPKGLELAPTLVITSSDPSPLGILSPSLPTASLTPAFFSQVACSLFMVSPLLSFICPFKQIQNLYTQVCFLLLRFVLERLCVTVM
# Method in brief: as §1
# ETV2 = biological target: T4, ETV2 (Homo sapiens, UniProt O00321 1-342)
# T4 sequence: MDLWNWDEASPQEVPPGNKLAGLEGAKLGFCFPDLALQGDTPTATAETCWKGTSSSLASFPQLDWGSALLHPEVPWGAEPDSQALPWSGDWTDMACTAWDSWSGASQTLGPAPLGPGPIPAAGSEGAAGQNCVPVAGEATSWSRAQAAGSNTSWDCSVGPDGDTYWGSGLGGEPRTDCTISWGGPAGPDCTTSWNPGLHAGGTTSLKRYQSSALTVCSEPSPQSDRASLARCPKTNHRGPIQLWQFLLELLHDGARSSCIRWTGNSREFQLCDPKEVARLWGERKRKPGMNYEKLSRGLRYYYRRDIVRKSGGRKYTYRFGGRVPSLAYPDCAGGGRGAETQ
# Method in brief: as §1
# ELF3 = biological target: T5, ELF3 (Homo sapiens, UniProt P78545 1-371)
# T5 sequence: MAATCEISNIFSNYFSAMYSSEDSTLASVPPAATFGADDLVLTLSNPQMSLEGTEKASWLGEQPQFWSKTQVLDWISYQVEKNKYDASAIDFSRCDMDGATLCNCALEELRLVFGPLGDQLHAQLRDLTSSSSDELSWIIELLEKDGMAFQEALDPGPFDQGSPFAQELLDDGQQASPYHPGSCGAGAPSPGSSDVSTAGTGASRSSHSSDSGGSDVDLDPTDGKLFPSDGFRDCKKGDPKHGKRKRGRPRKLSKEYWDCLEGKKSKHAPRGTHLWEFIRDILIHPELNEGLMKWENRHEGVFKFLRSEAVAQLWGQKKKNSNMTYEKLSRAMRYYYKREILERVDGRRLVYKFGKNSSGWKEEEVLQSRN
# Method in brief: as §1
# ERF = biological target: T6, ERF (Homo sapiens, UniProt P50548 1-548)
# T6 sequence: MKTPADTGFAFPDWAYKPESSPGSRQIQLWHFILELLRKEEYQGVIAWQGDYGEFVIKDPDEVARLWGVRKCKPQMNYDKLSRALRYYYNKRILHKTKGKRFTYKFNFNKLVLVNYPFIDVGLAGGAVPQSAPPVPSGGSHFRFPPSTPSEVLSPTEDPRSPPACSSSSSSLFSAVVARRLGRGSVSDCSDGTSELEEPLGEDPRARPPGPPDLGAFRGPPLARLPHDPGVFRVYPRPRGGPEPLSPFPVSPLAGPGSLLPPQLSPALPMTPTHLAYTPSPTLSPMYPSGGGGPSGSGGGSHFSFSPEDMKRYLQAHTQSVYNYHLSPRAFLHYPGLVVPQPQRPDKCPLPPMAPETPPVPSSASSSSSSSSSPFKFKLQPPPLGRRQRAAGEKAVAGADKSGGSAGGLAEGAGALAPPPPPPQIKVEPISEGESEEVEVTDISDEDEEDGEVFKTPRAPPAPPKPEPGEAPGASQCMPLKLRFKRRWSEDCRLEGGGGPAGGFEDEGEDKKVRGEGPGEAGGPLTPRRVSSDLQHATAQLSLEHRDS
# Method in brief: as §1
# ETV3L = biological target: T7, ETV3L (Homo sapiens, UniProt Q6ZN32 1-361)
# T7 sequence: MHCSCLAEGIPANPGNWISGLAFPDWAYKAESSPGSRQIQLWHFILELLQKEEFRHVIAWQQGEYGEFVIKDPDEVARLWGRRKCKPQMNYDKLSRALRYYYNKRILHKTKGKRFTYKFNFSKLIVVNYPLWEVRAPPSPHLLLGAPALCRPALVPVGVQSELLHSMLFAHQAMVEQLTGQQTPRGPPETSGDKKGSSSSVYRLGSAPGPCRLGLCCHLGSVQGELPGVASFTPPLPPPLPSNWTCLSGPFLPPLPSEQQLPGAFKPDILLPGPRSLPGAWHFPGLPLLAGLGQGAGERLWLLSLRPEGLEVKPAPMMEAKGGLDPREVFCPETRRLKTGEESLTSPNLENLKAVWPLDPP
# Method in brief: as §1
# ETS2 = biological target: T8, ETS2 (Homo sapiens, UniProt P15036 1-469)
# T8 sequence: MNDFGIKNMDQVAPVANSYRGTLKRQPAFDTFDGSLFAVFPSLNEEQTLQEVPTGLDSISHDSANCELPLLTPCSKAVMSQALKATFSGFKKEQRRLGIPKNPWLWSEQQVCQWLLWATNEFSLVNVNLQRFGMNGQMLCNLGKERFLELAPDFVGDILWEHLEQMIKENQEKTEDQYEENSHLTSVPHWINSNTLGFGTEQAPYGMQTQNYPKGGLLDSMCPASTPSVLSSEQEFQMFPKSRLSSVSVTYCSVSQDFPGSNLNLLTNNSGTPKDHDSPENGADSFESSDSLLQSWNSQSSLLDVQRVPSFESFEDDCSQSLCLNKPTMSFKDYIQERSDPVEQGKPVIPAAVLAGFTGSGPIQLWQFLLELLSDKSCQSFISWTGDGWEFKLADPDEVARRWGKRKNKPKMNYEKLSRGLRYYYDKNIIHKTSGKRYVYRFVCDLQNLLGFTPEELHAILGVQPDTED
# Method in brief: as §1
# SPDEF = biological target: T9, SPDEF (Homo sapiens, UniProt O95238 1-335)
# T9 sequence: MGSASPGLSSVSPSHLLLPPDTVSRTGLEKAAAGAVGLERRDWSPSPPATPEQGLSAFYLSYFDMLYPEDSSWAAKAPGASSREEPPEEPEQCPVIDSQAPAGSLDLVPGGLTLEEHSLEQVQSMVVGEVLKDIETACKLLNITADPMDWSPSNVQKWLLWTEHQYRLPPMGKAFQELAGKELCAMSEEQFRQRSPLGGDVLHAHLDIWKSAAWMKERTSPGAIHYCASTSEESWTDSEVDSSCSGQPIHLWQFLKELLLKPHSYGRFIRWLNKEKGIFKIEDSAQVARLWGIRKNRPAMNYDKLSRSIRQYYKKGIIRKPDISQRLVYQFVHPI
# Method in brief: as §1
# ETV7 = biological target: T10, ETV7 (Homo sapiens, UniProt Q9Y603 1-341)
# T10 sequence: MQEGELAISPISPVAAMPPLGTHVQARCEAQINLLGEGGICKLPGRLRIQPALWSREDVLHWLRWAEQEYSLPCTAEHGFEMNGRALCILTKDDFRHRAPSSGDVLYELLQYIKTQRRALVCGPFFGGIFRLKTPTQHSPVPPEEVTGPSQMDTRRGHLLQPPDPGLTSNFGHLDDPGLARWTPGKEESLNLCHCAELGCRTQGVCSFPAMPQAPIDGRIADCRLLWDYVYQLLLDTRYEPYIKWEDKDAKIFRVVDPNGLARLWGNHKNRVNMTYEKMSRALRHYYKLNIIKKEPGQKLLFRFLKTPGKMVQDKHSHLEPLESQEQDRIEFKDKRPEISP
# Method in brief: as §1
# ELF5 = biological target: T11, ELF5 (Homo sapiens, UniProt Q9UKW6-2 1-255)
# T11 sequence: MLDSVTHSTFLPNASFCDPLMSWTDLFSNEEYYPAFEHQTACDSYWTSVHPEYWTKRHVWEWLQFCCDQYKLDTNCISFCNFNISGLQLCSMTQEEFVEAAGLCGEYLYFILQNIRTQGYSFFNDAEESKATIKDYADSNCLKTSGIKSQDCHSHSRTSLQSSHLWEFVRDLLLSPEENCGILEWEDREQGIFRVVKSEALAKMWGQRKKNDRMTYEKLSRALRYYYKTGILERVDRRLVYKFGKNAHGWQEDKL
# Method in brief: as §1
# ETV3 = biological target: T12, ETV3 (Homo sapiens, UniProt P41162-2 1-143)
# T12 sequence: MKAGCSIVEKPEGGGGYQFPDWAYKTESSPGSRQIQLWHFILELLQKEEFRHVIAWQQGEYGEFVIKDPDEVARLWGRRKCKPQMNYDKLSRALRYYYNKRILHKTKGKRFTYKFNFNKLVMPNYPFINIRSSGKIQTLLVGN
# Method in brief: as §1
# ETV6 = ETV6 (Homo sapiens, UniProt P41212 1-452)
# Method in brief: as §1
# ETV1 = ETV1 (Homo sapiens, UniProt P50549 1-477)
# Method in brief: as §1
# Chain of ETV5 (P41161 whole entry): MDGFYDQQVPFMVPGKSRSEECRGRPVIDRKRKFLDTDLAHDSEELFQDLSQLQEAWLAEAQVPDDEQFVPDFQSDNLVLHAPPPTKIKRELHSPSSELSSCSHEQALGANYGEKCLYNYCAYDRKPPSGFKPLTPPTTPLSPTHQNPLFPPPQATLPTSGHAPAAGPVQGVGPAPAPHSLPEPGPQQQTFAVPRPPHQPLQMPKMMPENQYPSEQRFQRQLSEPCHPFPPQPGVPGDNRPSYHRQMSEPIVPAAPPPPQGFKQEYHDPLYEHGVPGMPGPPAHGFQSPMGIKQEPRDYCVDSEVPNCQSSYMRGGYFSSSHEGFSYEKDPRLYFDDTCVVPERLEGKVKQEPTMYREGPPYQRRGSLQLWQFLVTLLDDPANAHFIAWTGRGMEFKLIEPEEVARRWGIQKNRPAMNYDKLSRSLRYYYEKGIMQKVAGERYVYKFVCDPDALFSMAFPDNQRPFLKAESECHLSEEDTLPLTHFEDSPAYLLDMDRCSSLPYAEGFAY
# Chain of ELF4 (Q99607 whole entry): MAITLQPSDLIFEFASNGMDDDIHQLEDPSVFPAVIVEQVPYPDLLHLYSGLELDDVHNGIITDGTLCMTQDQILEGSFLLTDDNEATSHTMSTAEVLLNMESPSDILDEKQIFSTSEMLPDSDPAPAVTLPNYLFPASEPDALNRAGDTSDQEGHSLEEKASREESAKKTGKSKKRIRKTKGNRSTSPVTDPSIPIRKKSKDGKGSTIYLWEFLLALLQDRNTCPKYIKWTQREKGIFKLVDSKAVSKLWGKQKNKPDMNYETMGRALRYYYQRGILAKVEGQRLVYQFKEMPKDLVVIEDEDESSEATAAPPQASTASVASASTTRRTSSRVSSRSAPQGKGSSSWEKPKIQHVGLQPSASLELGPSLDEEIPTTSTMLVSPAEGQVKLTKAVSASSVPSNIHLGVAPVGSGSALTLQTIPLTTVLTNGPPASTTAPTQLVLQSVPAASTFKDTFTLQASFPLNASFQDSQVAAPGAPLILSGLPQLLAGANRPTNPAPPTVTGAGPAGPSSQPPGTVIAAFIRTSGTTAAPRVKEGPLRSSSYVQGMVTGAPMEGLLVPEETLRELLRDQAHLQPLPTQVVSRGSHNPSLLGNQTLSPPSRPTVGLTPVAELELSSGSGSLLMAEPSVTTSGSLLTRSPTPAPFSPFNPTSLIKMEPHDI
# Chain of ETV6 (P41212 whole entry): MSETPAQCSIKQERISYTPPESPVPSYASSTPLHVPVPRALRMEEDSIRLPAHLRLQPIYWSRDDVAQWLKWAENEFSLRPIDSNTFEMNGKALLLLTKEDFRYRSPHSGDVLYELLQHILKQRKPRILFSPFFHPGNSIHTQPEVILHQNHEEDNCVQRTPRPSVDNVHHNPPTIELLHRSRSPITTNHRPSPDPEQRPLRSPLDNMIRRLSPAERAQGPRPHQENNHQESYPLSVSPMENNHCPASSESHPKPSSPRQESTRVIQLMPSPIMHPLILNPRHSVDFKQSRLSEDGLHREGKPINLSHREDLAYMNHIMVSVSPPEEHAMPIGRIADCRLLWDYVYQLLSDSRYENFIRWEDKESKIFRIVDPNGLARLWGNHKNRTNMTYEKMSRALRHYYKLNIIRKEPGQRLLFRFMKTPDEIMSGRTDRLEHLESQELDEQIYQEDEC
# Chain of ETV1 (P50549 whole entry): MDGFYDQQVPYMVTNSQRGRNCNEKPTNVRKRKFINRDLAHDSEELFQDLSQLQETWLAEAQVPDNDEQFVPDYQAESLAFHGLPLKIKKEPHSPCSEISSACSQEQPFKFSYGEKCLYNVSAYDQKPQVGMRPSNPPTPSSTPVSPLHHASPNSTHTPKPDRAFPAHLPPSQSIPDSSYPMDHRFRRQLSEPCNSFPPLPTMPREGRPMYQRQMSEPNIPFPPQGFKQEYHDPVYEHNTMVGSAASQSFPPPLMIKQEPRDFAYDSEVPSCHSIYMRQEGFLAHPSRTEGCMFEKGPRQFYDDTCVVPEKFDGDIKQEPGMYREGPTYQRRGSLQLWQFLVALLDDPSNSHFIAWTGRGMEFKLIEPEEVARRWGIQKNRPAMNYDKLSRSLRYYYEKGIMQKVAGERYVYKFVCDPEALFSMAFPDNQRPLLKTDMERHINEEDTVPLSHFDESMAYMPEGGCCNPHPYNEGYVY
Sequence,binding signal (FEV),binding signal (ETV5),binding signal (SPIC),binding signal (ELF4),binding signal (ELK4),binding signal (ETV2),binding signal (ELF3),binding signal (ERF),binding signal (ETV3L),binding signal (ETS2),binding signal (SPDEF),binding signal (ETV7),binding signal (ELF5),binding signal (ETV3),binding signal (ETV6),binding signal (ETV1)
GCGCTC,"1.06 fold enrichment (6-mer frequency, TF over GST control)","1.13 fold enrichment (6-mer frequency, TF over GST control)","1.04 fold enrichment (6-mer frequency, TF over GST control)","1.24 fold enrichment (6-mer frequency, TF over GST control)","1.19 fold enrichment (6-mer frequency, TF over GST control)","1.22 fold enrichment (6-mer frequency, TF over GST control)","1.19 fold enrichment (6-mer frequency, TF over GST control)","1.2 fold enrichment (6-mer frequency, TF over GST control)","1.19 fold enrichment (6-mer frequency, TF over GST control)","1.2 fold enrichment (6-mer frequency, TF over GST control)","1.07 fold enrichment (6-mer frequency, TF over GST control)","1.04 fold enrichment (6-mer frequency, TF over GST control)","1.05 fold enrichment (6-mer frequency, TF over GST control)","1.08 fold enrichment (6-mer frequency, TF over GST control)","1.02 fold enrichment (6-mer frequency, TF over GST control)",
GCAATG,"1.08 fold enrichment (6-mer frequency, TF over GST control)","1.09 fold enrichment (6-mer frequency, TF over GST control)","1.08 fold enrichment (6-mer frequency, TF over GST control)","1.04 fold enrichment (6-mer frequency, TF over GST control)","1.13 fold enrichment (6-mer frequency, TF over GST control)","1.07 fold enrichment (6-mer frequency, TF over GST control)","1.17 fold enrichment (6-mer frequency, TF over GST control)","1.02 fold enrichment (6-mer frequency, TF over GST control)",,,,"1.14 fold enrichment (6-mer frequency, TF over GST control)",,"1.03 fold enrichment (6-mer frequency, TF over GST control)","1.12 fold enrichment (6-mer frequency, TF over GST control)","1.06 fold enrichment (6-mer frequency, TF over GST control)"
TAGGTC,,"1.06 fold enrichment (6-mer frequency, TF over GST control)","1.11 fold enrichment (6-mer frequency, TF over GST control)","1.02 fold enrichment (6-mer frequency, TF over GST control)","1.11 fold enrichment (6-mer frequency, TF over GST control)","1.14 fold enrichment (6-mer frequency, TF over GST control)","1.06 fold enrichment (6-mer frequency, TF over GST control)","1.01 fold enrichment (6-mer frequency, TF over GST control)","1.02 fold enrichment (6-mer frequency, TF over GST control)",,"1.05 fold enrichment (6-mer frequency, TF over GST control)","1.11 fold enrichment (6-mer frequency, TF over GST control)","1.02 fold enrichment (6-mer frequency, TF over GST control)","1.04 fold enrichment (6-mer frequency, TF over GST control)",,"1.01 fold enrichment (6-mer frequency, TF over GST control)"
